# Test results reported in the supplement of paper PMC10720658.
# Counter-ions that a name gives are not always drawn. ± gives the standard deviation of the averaged measurements.
# Tested on: AEK1 (Tb927.3.2440)
# Assay: percent reduction in TR-FRET probe signal relative to DMSO control; higher = stronger displacement of ATP-site probe (binding)
# Details: 1 µM; incubation time 1 h
row,Structure (SMILES),percent reduction in TR-FRET probe signal
1,Cn1cc(C2=C(c3ccc(Cl)cc3Cl)C(=O)NC2=O)c2ccccc21,-6.53 ± 5.3%
2,CNc1nc(Nc2cn(C(C)(C)C#N)nc2C)ncc1C(F)(F)F,-10.7 ± 11%
3,COc1ccc2cc(-c3[nH]c(-c4ccc(S(C)=O)cc4)nc3-c3ccncc3)ccc2c1 (stereo not given) [Tie2 kinase inhibitor],2.05 ± 9.9%
4,Cc1nc(NC(=O)N2CCC[C@H]2C(N)=O)sc1-c1csc(C(C)(C)C)n1,3.71 ± 6.7%
5,Cc1ccc(Nc2nccc(N(C)c3ccc4c(C)n(C)nc4c3)n2)cc1S(N)(=O)=O [Pazopanib],7.95 ± 16%
6,C=CC(=O)N1CCCC(n2c(=O)n(-c3ccc(Oc4ccccc4)cc3)c3c(N)ncnc32)C1 (stereo not given) [ONO-4059 analogue],4.33 ± 16%
7,Cc1ccc(Nc2nccc(N(C)c3ccc4c(C)n(C)nc4c3)n2)cc1S(N)(=O)=O [Pazopanib HCl],3.07 ± 12%
8,C=CC(=O)Nc1cccc(Oc2nc(Nc3ccc(N4CCN(C)CC4)cc3)nc3ccsc23)c1,-10.3 ± 4.1%
9,COc1cc(N2CCC(N3CCN(C)CC3)CC2)ccc1Nc1ncnc(Nc2ccccc2S(=O)(=O)C(C)C)n1,-6.14 ± 6.2%
10,COc1cc2c(c(OC)c1OC)-c1c(cc3c(c1OC)OCO3)C[C@@H](C)[C@@H](C)C2 [Schisandrin B (Sch B)],13.6 ± 28%
11,CC(C)(C#N)c1ccc(N2C(=O)OCc3cnc4ccc(-c5cnc6ccccc6c5)cc4c32)cc1,-6.23 ± 1.2%
12,C=CC(=O)Nc1ccc2ncnc(Nc3ccc(OCc4cccc(F)c4)c(Cl)c3)c2c1.Cc1ccc(S(=O)(=O)O)cc1,4.49 ± 7.8%
13,O=C(c1ccc(/C=C/c2n[nH]c3ccccc23)cc1)N1CCNCC1,51.6 ± 14%
14,COc1nccc(-c2c(-c3ccc(F)cc3)ncn2[C@H]2CC[C@H](O)CC2)n1,-2.94 ± 9.9%
15,O=c1cc(N2CCOCC2)oc2c(-c3ccccc3)cccc12,-4.66 ± 9.2%
16,O=C1c2ccccc2-c2n[nH]c3cccc1c23,-3.83 ± 17%
17,CC(=O)c1c(C)c2cnc(Nc3ccc(N4CCNCC4)cn3)nc2n(C2CCCC2)c1=O.Cl,-16.8 ± 5.1%
18,CCOc1ccn(-c2ccc(F)cc2)c(=O)c1C(=O)Nc1ccc(Oc2ccnc(N)c2Cl)c(F)c1,-0.77 ± 15%
19,Cc1ccc(C(=O)Nc2ccc(CN3CCN(C)CC3)c(C(F)(F)F)c2)cc1C#Cc1cnc2cccnn12,0.933 ± 14%
20,Cc1csc(-c2nnc(Nc3ccc(Oc4ncccc4-c4ccnc(N)n4)cc3)c3ccccc23)c1,55.7 ± 11%
21,C=CC(=O)Nc1cccc(Nc2nc(Nc3ccc(Oc4ccnc(C(=O)NC)c4)cc3)ncc2F)c1,-4.93 ± 4.3%
22,C=CC(=O)Nc1cccc(Nc2nc(Nc3ccc(N4CCN(C(C)=O)CC4)cc3OC)ncc2C(F)(F)F)c1,-2.96 ± 7.5%
23,CC(C)CC(NC(=O)C(Cc1ccccc1)NC(=O)C(CCC(N)=O)NC(=O)C(Cc1ccc(O)cc1)NC(=O)C(C)NC(=O)CNC(=O)C(CCCCN)NC(=O)C(Cc1c[nH]c2ccccc12)NC(=O)C(NC(=O)C(Cc1c[nH]c2ccccc12)NC(=O)C(CCCCN)NC(=O)CNC(=O)C(CC(N)=O)NC(=O)C(CCC(=O)O)NC(=O)C(Cc1c[nH]c2ccccc12)NC(=O)C(NC(=O)C(Cc1c[nH]c2ccccc12)NC(=O)C(CO)NC(=O)CNC(=O)C1CCCN1C(=O)C(Cc1c[nH]c2ccccc12)NC(=O)C(CCC(N)=O)NC(=O)C(Cc1ccccc1)NC(=O)CNC(=O)C(N)Cc1c[nH]cn1)C(C)O)C(C)O)C(=O)NC(CCCCN)C(=O)NCC(=O)NCC(=O)NCC(=O)NCC(=O)NC(CO)C(=O)NC(CCCNC(=N)N)C(=O)NC(CCCNC(=N)N)C(=O)NC(CCCNC(=N)N)C(=O)NC(CCCNC(=N)N)C(=O)NC(CCCNC(=N)N)C(=O)NC(CCCNC(=N)N)C(=O)NC(CCCNC(=N)N)C(=O)NC(CCCNC(=N)N)C(=O)NC(CCCNC(=N)N)C(=O)O (stereo not given),-15.1 ± 6.2%
24,O=C(O)c1ccc(-c2c[nH]c3ncc(-c4ccccc4)cc23)cc1C1CCCC1,-2.47 ± 9.6%
25,CNC(=O)c1cc(COc2nnc(Nc3ccc(Cl)cc3)c3ccoc23)ccn1 [Telatinib],-1.95 ± 4.8%
26,CS(=O)(=O)O.N#CC1(c2ccc(NC(=O)c3cccnc3NCc3ccncc3)cc2)CCCC1 [Apatinib],-2.66 ± 9.6%
27,Cc1ncc(-c2ccnc(Nc3ccc(S(C)(=O)=O)cc3)n2)n1C(C)C,-3.5 ± 1.6%
28,N#CC[C@H](C1CCCC1)n1cc(-c2ncnc3[nH]ccc23)cn1,22.6 ± 7.6%
29,"O=c1cc(-c2ccccc2)oc2c(O)c(O)ccc12 [7,8-Dihydroxyflavone]",-6.52 ± 5.7%
30,COCC(=O)NC/C=C/c1ccc2ncnc(Nc3ccc(Oc4ccc(C)nc4)c(C)c3)c2c1,3.65 ± 5.5%
